The full ranking holds about 81,000 sequences; the median of “one-hybrid fitness for binding NBS DNA” is about -0.1, and the highest 2% start at about 0.36. This excerpt belongs to a sample that is enriched for the highest values.
B1: Caulobacter ParB omega fusion; a variant is named by its letters at X, in order, B8GW30 (parent)
chain: MESVVVGEPGMSEGRRGLGRGLSALLGEVDAAPAQAPGEQLGGSREAPIEILQRNPDQPRRTFREEDLEDLSNSIREKGVLQPILVRPSPDTAGEYQIVAGERAWRAAQRAGLKTVPIMVRELDDLAVLEIGIIENVQRADLNVLEEALSYKVLMEKFERTQENIAQTIGKSXSHVANXMRLLXLPDEVQSYLVSGELTAXHARAIAAAADPVALAKQIIEGGLSVRETEALARKAPNLSAGKSKGGRPPRVKDTDTQALESDLSSVLGLDVSIDHRGSTGTLTITYATLEQLDDLCNRLTRGI

Variants of: B1
Test: one-hybrid fitness for binding NBS DNA (the Noc-binding site; scaled: cognate 1, non-cognate 0); higher = stronger binding
Settings: with NBS DNA site
How it was run: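 Selection: bacterial one-hybrid in E. coli USO, HIS3 reporter with the site 19 bp from the promoter, 48 hours at 37°C on M9-minus-histidine plus 0.1 mM IPTG and 5 mM 3-AT. Libraries were Caulobacter ParB with four randomised specificity codons, sequenced on Illumina before and after selection. Fitness is the rescaled log change in variant-to-wild-type read ratio, anchored to the cognate and non-cognate sites.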

Variant | one-hybrid fitness for binding NBS DNA
NNIR | ≤ 0.2
LTMG | ≤ 0.2
YGMS | ≤ 0.2
RDGN | ≤ 0.2
AVNT | ≤ 0.2
WVRG | ≤ 0.2
LRPM | ≤ 0.2
KTIT | ≤ 0.2
DVIS | ≤ 0.2
LRVF | ≤ 0.2
QRPF | ≤ 0.2
QCKF | 0.387
QTKF | 0.43
QPKF | ≤ 0.2
QTLF | ≤ 0.2
QRKF | 0.405
QSKF | 0.29
QRVF | ≤ 0.2
QTVF | ≤ 0.2
ASVE | ≤ 0.2
QMSV | ≤ 0.2
QFMT | ≤ 0.2
SSYL | ≤ 0.2
ETES | ≤ 0.2

Variant | one-hybrid fitness for binding NBS DNA
RVIR | 0.242
VVRC | ≤ 0.2
HHPQ | ≤ 0.2
VVGI | ≤ 0.2
EYWD | ≤ 0.2
RSRA | 0.317
RTDA | ≤ 0.2
RYRA | 0.367
RTRA | 0.446
RMDA | ≤ 0.2
RMYA | ≤ 0.2
RTYA | 0.268
RMRA | 0.409
RPRA | ≤ 0.2
RYYA | ≤ 0.2
RCRA | 0.422
RYDA | ≤ 0.2
GMVG | ≤ 0.2
QAEN | ≤ 0.2
LNQS | ≤ 0.2
QLYL | ≤ 0.2
PLQD | ≤ 0.2
RKDA | ≤ 0.2
RKRA | 0.45

Variant | one-hybrid fitness for binding NBS DNA
RKYA | 0.344
LPLA | ≤ 0.2
AQDR | ≤ 0.2
LIAK | ≤ 0.2
RQYC | ≤ 0.2
RQKP | ≤ 0.2
RQKS | 0.581
RQKN | 0.214
RQVH | ≤ 0.2
RQKC | 0.381
RQKH | 0.376
RQKD | ≤ 0.2
RQVC | ≤ 0.2
PEWV | ≤ 0.2
NNCS | ≤ 0.2
ASVF | ≤ 0.2
CPDH | ≤ 0.2
EDYG | ≤ 0.2
PTEW | ≤ 0.2
LKYT | ≤ 0.2
VKLR | ≤ 0.2
WHHR | ≤ 0.2
CGEV | ≤ 0.2
PNVE | ≤ 0.2

Variant | one-hybrid fitness for binding NBS DNA
RKKV | 0.277
WVQL | ≤ 0.2
KRVT | 0.547
KCVT | ≤ 0.2
KRKT | 0.66
KPKT | ≤ 0.2
KCKT | 0.212
KPVT | ≤ 0.2
CLTC | ≤ 0.2
AGTG | ≤ 0.2
LNTG | ≤ 0.2
GMVQ | ≤ 0.2
PNQS | ≤ 0.2
SNTG | ≤ 0.2
AFGR | ≤ 0.2
RKNW | ≤ 0.2
QVDT | ≤ 0.2
QVYT | 0.268
QVNT | 0.44
QVPT | ≤ 0.2
QVNH | ≤ 0.2
QVHT | 0.373
QVRT | 0.56
QVHS | 0.296

Variant | one-hybrid fitness for binding NBS DNA
QVHP | ≤ 0.2
VWQD | ≤ 0.2
RNQS | 0.281
FLHG | ≤ 0.2
RTTR | 0.571
RSTR | 0.447
RITD | ≤ 0.2
RTTF | ≤ 0.2
RSTP | ≤ 0.2
RITR | 0.437
RITP | ≤ 0.2
RSTN | ≤ 0.2
RATR | 0.43
RTTQ | ≤ 0.2
RATN | ≤ 0.2
RATP | ≤ 0.2
PCDK | ≤ 0.2
FRRH | ≤ 0.2
RLSY | ≤ 0.2
INTS | ≤ 0.2
LHDW | ≤ 0.2
TECL | ≤ 0.2
SMQN | ≤ 0.2
TDVE | ≤ 0.2

Variant | one-hybrid fitness for binding NBS DNA
RKTR | 0.602
RHTG | ≤ 0.2
RHTK | ≤ 0.2
RRTR | 0.75
RLTR | 0.443
RKTK | ≤ 0.2
RLTY | ≤ 0.2
RRTF | ≤ 0.2
RLTQ | ≤ 0.2
RRTC | 0.314
RKTN | ≤ 0.2
RHTR | 0.459
RNPQ | ≤ 0.2
MEAC | ≤ 0.2
CITN | ≤ 0.2
YDAI | ≤ 0.2
TGAY | ≤ 0.2
NFLN | ≤ 0.2
CWAR | ≤ 0.2
PSCM | ≤ 0.2
QDAF | ≤ 0.2
APPH | ≤ 0.2
CTYS | ≤ 0.2
ATYE | ≤ 0.2

Variant | one-hybrid fitness for binding NBS DNA
RCTR | 0.534
RMTH | ≤ 0.2
RFTR | 0.298
RMTP | ≤ 0.2
RMTR | 0.446
RPTR | ≤ 0.2
FPHC | ≤ 0.2
CSFN | ≤ 0.2
QSVR | 0.379
QPVH | ≤ 0.2
QPVR | 0.377
QCVR | 0.48
QSVD | ≤ 0.2
QDVR | ≤ 0.2
QSVN | ≤ 0.2
QPVN | ≤ 0.2
QGVR | ≤ 0.2
RICA | ≤ 0.2
IIHR | ≤ 0.2
TNLI | ≤ 0.2
SPSF | ≤ 0.2
FYQC | ≤ 0.2
GTTP | ≤ 0.2
QSER | 0.285

Variant | one-hybrid fitness for binding NBS DNA
QPER | ≤ 0.2
QRER | 0.637
QHER | 0.288
QCER | 0.438
QIER | 0.219
QTEN | ≤ 0.2
QTER | 0.458
QTEP | ≤ 0.2
SKCT | ≤ 0.2
HAHK | ≤ 0.2
QAQC | ≤ 0.2
VFIG | ≤ 0.2
QRSH | 0.522
QCSN | ≤ 0.2
QPSN | ≤ 0.2
QCSC | ≤ 0.2
QRSM | 0.374
QCSM | ≤ 0.2
QRSC | 0.366
QRSN | 0.366
QPSM | ≤ 0.2
QCSH | 0.272
QSSC | ≤ 0.2
QSSH | ≤ 0.2

Variant | one-hybrid fitness for binding NBS DNA
YCVT | ≤ 0.2
ANMM | ≤ 0.2
GNYC | ≤ 0.2
KFHF | ≤ 0.2
LSDV | ≤ 0.2
QMHF | ≤ 0.2
GKLV | ≤ 0.2
PMVT | ≤ 0.2
VREL | ≤ 0.2
QCSQ | 0.271
QRSD | 0.208
QPSQ | ≤ 0.2
QRSP | ≤ 0.2
QRSQ | 0.434
QRSS | 0.659
MSPC | ≤ 0.2
KWCV | ≤ 0.2
LAAG | ≤ 0.2
HYQF | ≤ 0.2
QSFR | 0.37
QSFH | ≤ 0.2
QPFR | ≤ 0.2
QCFR | 0.517
QDFR | ≤ 0.2

Variant | one-hybrid fitness for binding NBS DNA
QSFN | ≤ 0.2
FCHW | ≤ 0.2
TICV | ≤ 0.2
LGEA | ≤ 0.2
FLQL | ≤ 0.2
LSCN | ≤ 0.2
HMKT | ≤ 0.2
TSIM | ≤ 0.2
LVHF | ≤ 0.2
QMRC | 0.406
QMDC | ≤ 0.2
QKYC | ≤ 0.2
QMYC | ≤ 0.2
QCYC | 0.204
QTYC | ≤ 0.2
QKDC | ≤ 0.2
QTDC | ≤ 0.2
QTRC | 0.548
QKRC | 0.425
QPRC | ≤ 0.2
QCRC | 0.512
PNKD | ≤ 0.2
RLIW | ≤ 0.2
CRYF | ≤ 0.2

Variant | one-hybrid fitness for binding NBS DNA
IAWR | ≤ 0.2
GMPT | ≤ 0.2
VMEC | ≤ 0.2
LQWD | ≤ 0.2
PYKF | ≤ 0.2
ENTG | ≤ 0.2
QSRC | 0.374
QRYC | 0.296
QRRC | 0.489
QSDC | ≤ 0.2
QSYC | ≤ 0.2
QREC | 0.22
IMYD | ≤ 0.2
YWMG | ≤ 0.2
QCFT | 0.424
QRFT | 0.723
QRAT | 0.797
QSFT | 0.315
QPFT | ≤ 0.2
NRAT | ≤ 0.2
DRAT | ≤ 0.2
RWNW | ≤ 0.2
MQNW | ≤ 0.2
DCWS | ≤ 0.2

Variant | one-hybrid fitness for binding NBS DNA
TDLC | ≤ 0.2
NLFC | ≤ 0.2
PGYI | ≤ 0.2
MRFG | ≤ 0.2
SRKF | ≤ 0.2
PKCF | ≤ 0.2
VYYR | ≤ 0.2
QTIG | ≤ 0.2
QRVG | 0.232
QCKG | 0.377
QTKG | 0.503
QSKG | 0.302
QTVG | ≤ 0.2
QPKG | ≤ 0.2
QIKG | ≤ 0.2
QRKG | 0.485
KESF | ≤ 0.2
IFWR | ≤ 0.2
KAHR | ≤ 0.2
AQIS | ≤ 0.2
RGNV | ≤ 0.2
HSPH | ≤ 0.2
WDHG | ≤ 0.2
KMKY | ≤ 0.2

Variant | one-hybrid fitness for binding NBS DNA
QYKQ | 0.394
QYVQ | 0.313
QYRQ | 0.435
QYNQ | ≤ 0.2
QYSQ | ≤ 0.2
QYCQ | ≤ 0.2
RSEI | ≤ 0.2
SPTR | ≤ 0.2
RTVN | ≤ 0.2
RTVH | ≤ 0.2
RTYY | ≤ 0.2
RTVS | 0.39
RTDY | ≤ 0.2
RPKY | ≤ 0.2
RTRY | 0.38
RTVY | ≤ 0.2
RTKD | ≤ 0.2
RTVP | ≤ 0.2
RTKY | 0.418
RTKH | 0.651
